A selection: hits, their analogues and other compounds. The true share with any hit is near 3.5%.
CHRM1 agonist – human M1 muscarinic receptor agonists, primary screen, Fluo-8 calcium fluorescence, CHO-K1 cells, HTS. CHO-K1 hM1, agonist mode; 0% DMSO, 100% acetylcholine EC100. activation, % at 3 µM. hit rate 0.33% among 360,000;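 active = activation above the run's mean compound activation plus 3 SD, cut at about 16% in these data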;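 note: peak over basal fluorescence ratio within a 140 s kinetic read after compound addition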
Target sequence (P11229 whole entry, looked up): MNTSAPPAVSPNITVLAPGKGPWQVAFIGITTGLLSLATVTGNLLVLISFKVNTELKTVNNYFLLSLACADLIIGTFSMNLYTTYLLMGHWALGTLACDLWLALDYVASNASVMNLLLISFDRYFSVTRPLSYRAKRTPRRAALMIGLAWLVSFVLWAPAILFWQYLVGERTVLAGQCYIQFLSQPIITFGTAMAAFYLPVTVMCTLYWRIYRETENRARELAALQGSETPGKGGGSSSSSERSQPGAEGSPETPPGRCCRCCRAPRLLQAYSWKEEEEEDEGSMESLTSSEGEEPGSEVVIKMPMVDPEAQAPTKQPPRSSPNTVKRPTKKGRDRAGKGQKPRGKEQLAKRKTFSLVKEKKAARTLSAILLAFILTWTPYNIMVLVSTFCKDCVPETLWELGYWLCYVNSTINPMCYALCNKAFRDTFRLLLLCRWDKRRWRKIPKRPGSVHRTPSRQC
M1 PAM – human M1 muscarinic receptor positive allosteric modulators, primary screen, CHO-K1 cells, Fluo-8 calcium fluorescence, 1536-well; Muscarinic acetylcholine receptor M1 (Homo sapiens), P11229; CHO-K1 hM1, ACh EC20; 0% = ACh EC20, 100% = maximal ACh; activation, % at 3 µM; hit rate 0.088% among 360,000; AID 588819, 2011; in the data active = activation above about 19%, passing the limit was not always enough
SKN-1 inh – suppressors of acrylamide-induced Pgst-4::GFP reporter in worms, primary screen, SKN-1 inhibitor project, whole organism, uHTS, GFP/RFP fluorescence ratio, strain VP596. inhibition, % at 21.8 µM. C. elegans VP596 Pgst-4::GFP/RFP ratio, 24 h. AID 624304, 2012. hit rate 0.49% among 360,000;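 active = interference check ratio from 0.5 to 1.5 plus GFP to RFP signal ratio inhibition reaching or exceeding a fixed threshold, cut at about 30% in these data, passing the limit was not always enough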
M1 antag – human M1 muscarinic receptor antagonists, primary screen, CHO-K1 cells, Fluo-8 calcium fluorescence, 1536-well; Muscarinic acetylcholine receptor M1 (Homo sapiens), P11229; CHO-K1 hM1, ACh EC80 antagonist; inhibition, % at 3 µM; hit rate 1.3% among 360,000; AID 588852, 2011;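 active = percent inhibition above its own plate's cutoff, namely the mean of that plate's compound wells plus 3 SD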;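 note: peak over basal fluorescence ratio during 140 s after agonist addition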
Myeloid diff 2 – induction of myeloid progenitor differentiation, primary screen, cell-based, flow cytometry, MLPCN library | ER-HoxA9 myeloid progenitors, lysozyme-GFP differentiation | calls only at 10 µM | hit rate 1% among 360,000 | AID 624256, 2012;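 active = normalized GFP-positive differentiation at or above the plate's own cutoff, the solvent-only control mean plus 3 SD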;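 note: cells exposed to compound for four days before flow analysis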
ATG4B inh – ATG4B protease inhibitors, primary screen, biochemical, fluorescence, uHTS; ATG4B cleavage of LC3-PLA2, NBD-HPC fluorescence, 1 h; inhibition, % at 8.33 µM; hit rate 0.51% among 340,000; AID 504462, 2011; in the data active = inhibition above about 40%
Numbers stand for hits; . = inactive; ? = inconclusive; / = no result shown; + = active, no number.

SMILES	CHRM1 agonist	M1 PAM	SKN-1 inh	M1 antag	Myeloid diff 2	ATG4B inh
Cc1ccccc1Nc1nc(N)nc(COC(=O)c2ccc(O)cc2)n1	19	.	.	.	.	.
CCOC(=O)C1CCCN(Cc2nc(N)nc(Nc3ccccc3)n2)C1 (stereo not given)	31	.	.	.	.	.
Cn1c(Cc2ccccc2)nnc1SCC(=O)c1ccc(Br)s1	.	.	.	22	.	.
Cc1cc(N2CCCC2)ccc1/C=C1/C(=O)N(C)C(=S)N1C	.	.	.	.	+	.
CN1CCN(C(=O)/C(=C\c2ccccc2)c2ccccc2)CC1	.	.	.	99	.	.
Cc1ccc2nc3c(cc(C(=O)NCCN4CCOCC4)c(=N)n3CCCN3CCOCC3)c(=O)n2c1	.	.	.	.	/	.
c1ccc2c(Nc3ccc4c(c3)OCCO4)c3c(nc2c1)CCCC3	.	.	.	28	.	.
Cc1c(/C(O)=C2\C(=O)C(=O)N(CCCN(C)C)C2c2ccco2)cnn1-c1ccccc1 (stereo not given)	.	.	.	.	.	.
CC(C)c1ccccc1OCCCCN1CCCCC1	.	.	.	64	.	.
CC(=O)c1c(C)oc2ccc(NS(=O)(=O)c3ccc(O)c(C(=O)O)c3)cc12	.	.	.	.	.	.
O=C(C[N+]1(CC#Cc2ccccc2)CCOCC1)c1ccccc1	.	.	.	.	.	.
CCCNC(=O)c1cc2c(c(-c3cccc(-c4ccccc4F)c3)n1)[C@@H](CCO)N(C(=O)CC1CC1)C2	/	/	.	/	.	/
FC(F)(F)c1cccc(N2CCN(C(=S)NC3CCCC3)CC2)c1	.	.	.	33.4	.	.
Cc1ccc(-c2cc(C(F)(F)F)nc(SCC(=O)c3cccc([N+](=O)[O-])c3)n2)cc1	.	.	.	.	.	.
O=C(CCC(=O)N1CCN(c2ccc(Cl)c(Cl)c2)CC1)c1ccccc1	.	.	.	44	.	.
Cc1ccc(NC(=O)CN2CCc3cc4c(cc3C2C)OCCCO4)cc1 (stereo not given)	.	.	.	53.2	.	.
CN(Cc1ccccc1)C1CCN(Cc2ccccc2[N+](=O)[O-])CC1	.	.	.	90	.	.
CCCCCN(C(=O)COC(=O)c1ccc(C)cc1)c1c(N)n(CCCC)c(=O)[nH]c1=O	.	.	.	.	.	.
OCC1(Cc2ccccc2)CCN(Cc2ccc(-c3ccco3)cc2)CC1	.	.	.	.	.	.
N#Cc1ccccc1OCC(O)CS(=O)(=O)c1ccccc1 (stereo not given)	.	.	53	.	.	.
CCOc1cccc(C(=O)NC(=S)Nc2ccccc2)c1	.	.	.	.	.	.
Cc1scc(C(=O)N2CCN(c3ccc(Cl)cc3)CC2)c1C	.	.	.	.	.	.
Nc1nc2ccccc2cc1-c1cccs1	.	.	.	.	.	.
CC(=O)c1ccc(NC(=O)Nc2ccc(Br)cc2C)cc1	.	.	.	30.9	.	.
CCc1nc2ccc(C(=O)N(CC)CCN(C)C)cn2c1N(C)CCCc1ccccc1	.	.	.	52	.	/
SMILES	CHRM1 agonist	M1 PAM	SKN-1 inh	M1 antag	Myeloid diff 2	ATG4B inh
O=[N+]([O-])c1ccc(CN2CCC(Cc3ccccc3)CC2)cc1	.	.	.	39	.	.
O=C1/C(=C\c2ccncc2)CCc2ccccc21	.	.	.	.	.	.
O=C(CN1CCCCC1)Nc1ccccc1NC(=O)CN1CCCCC1	.	.	.	.	.	.
Cc1cnc(C(=O)NC2CC(C)(C)Cc3c2cnn3-c2ccccc2)cn1 (stereo not given)	.	.	.	.	.	.
Nc1nc(CN2CCC(Cc3ccccc3)CC2)nc(Nc2ccccc2)n1	.	.	.	31	.	.
Cc1nn(-c2ccccc2)c(C)c1NC(=O)COC(=O)Cc1cccc(C(F)(F)F)c1	.	.	.	.	.	.
Cn1c(=O)c(/C=C/c2ccc(F)cc2)nc2ccccc21	.	.	.	.	.	.
Cc1coc2c(C)c3oc(=O)c(CCC(=O)N[C@H](C(=O)O)C(C)C)c(C)c3cc12	.	.	.	.	.	/
COc1ccc(-n2nc(C)cc2N)cc1	.	.	.	.	.	.
Cc1cc(Br)cn2c(Cc3cccc(Cl)c3)c(-c3ccco3)nc12	/	/	.	/	.	/
O=C(C[N+]1(CC#Cc2ccccc2)CCCCC1)c1ccccc1	.	.	.	44.2	.	.
Cc1cc(N2CCN(C)CC2)ccc1NC(=O)c1c2c(nc3ccccc13)CCN(Cc1ccccc1)C2	.	.	.	.	?	.
Cc1ccn(CCC(=O)N2CCCC(N3CCN(c4ccccc4C)CC3)C2)n1 (stereo not given)	49	.	.	.	.	/
CC(=O)c1ccc(NC(=O)Nc2cccc(Cl)c2)cc1	.	.	.	27.0	.	.
Cc1ccc(S(=O)(=O)N2C[C@H]3N(C(=O)OC(C)C)N(C(=O)OC(C)C)C[C@H](OC(=O)NCC4CCCCC4)[C@@]3(O)C2)cc1	.	.	.	.	.	/
COCCn1c(CCC(=O)O)nc2c1c(=O)[nH]c(=O)n2CC(C)C	.	.	32	.	.	.
O=C(COc1ccc(Cl)cc1)NNC(=S)NCc1ccccc1	.	.	.	.	.	.
CCN(CC)CCNc1ncnc2c1sc1nc(N3CCCC3)c3c(c12)CC(C)(C)OC3	.	.	.	.	.	.
Clc1ccc(SCCOCCN2CCCCCC2)cc1	.	.	.	42	.	.
COc1ccc(NC(=O)CCNS(=O)(=O)c2ccc3c(c2)c(=O)n(C)c(=O)n3C)c(OC)c1	.	.	.	.	+	.
O=C(Cc1cn2ccsc2n1)NCc1ccccc1	.	.	.	.	.	.
CN(CC1CCCN(CCc2ccccc2F)C1)C(=O)c1cc2ccccc2o1 (stereo not given)	.	.	.	96	.	/
CCc1nccn1CCC(=O)N1CCCC(Nc2ccc(F)cc2)C1 (stereo not given)	.	.	.	.	.	.
Cc1nc(Cc2nnc(SCC(=O)N3CCN(c4ccc(O)cc4)CC3)o2)cs1	.	.	.	.	+	.

High-throughput results (PubChem)
